Consider six sequences from publication PMC8384837, “Expanding the binding specificity for RNA recognition by a PUF domain”.

PUM1 PUF domain R4-EPR, sequence (Q14671 828-1176 N971E/H972P/Q975R): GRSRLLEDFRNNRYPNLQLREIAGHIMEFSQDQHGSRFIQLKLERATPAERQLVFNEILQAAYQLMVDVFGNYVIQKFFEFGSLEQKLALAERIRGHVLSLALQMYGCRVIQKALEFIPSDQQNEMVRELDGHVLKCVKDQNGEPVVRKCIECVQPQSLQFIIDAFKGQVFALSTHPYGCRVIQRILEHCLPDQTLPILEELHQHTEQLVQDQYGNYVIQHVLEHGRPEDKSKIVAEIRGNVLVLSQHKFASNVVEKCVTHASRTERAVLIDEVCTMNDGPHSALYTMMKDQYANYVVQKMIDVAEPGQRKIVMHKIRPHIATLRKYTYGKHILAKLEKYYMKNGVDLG
PUM1 PUF domain R5-DHL, sequence (Q14671 828-1176 C1007D/R1008H/Q1011L): as the sequence (Q14671 828-1176 N971E/H972P/Q975R) above, with E144N, P145H, R148Q, C180D, R181H, Q184L counted along it
PUM1 PUF domain R5-PRE, sequence (Q14671 828-1176 C1007P/Q1011E): as the sequence (Q14671 828-1176 N971E/H972P/Q975R) above, with E144N, P145H, R148Q, C180P, Q184E counted along it

One test concerns the target PUM1 PUF domain R4-EPR (Homo sapiens, UniProt Q14671 828-1176, N971E;H972P;Q975R). In words: yeast three-hybrid, YBZ-1, SC-Leu-His + 0.5 mM 3-AT, 4 days. Conditions: tags: N-Gal4 AD-HA kept; label: inside an RPR1-promoter hybrid RNA with tandem MS2 sites; ssRNA. In short, it runs like this:
(§1)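 Pumilio-1 PUF domain libraries, randomized at the three base-contacting residues of each repeat, were co-expressed with matching RNA elements from a centromeric plasmid in strain YBZ-1, which carries a LexA–MS2 coat fusion and a HIS3 reporter. Transformants grew for four days on SC-Leu (input) or on SC-Leu-His + 0.5 mM 3-AT (selection), and the repeat regions were PCR-amplified and Illumina-sequenced. The interaction score is the log change in variant frequency from input to selection. That logarithm is base 2, with a pseudocount of 1 where a variant was absent.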
Regarding “GGCUAGAACUAGUGGAUCCCCCGGCGCCCGGCGGCUCGAGCCCGGGUAAGUGUACAUAGUCUGCAUGCCGCCGGGCGCCAUGCCUGCAGGUCGACUCUAGAAAACAUG”, the binding signal was 3.74 log2 enrichment (interaction score). Take “GGCUAGAACUAGUGGAUCCCCCGGCGCCCGGCGGCUCGAGCCCGGGUAAGUGUAUAUAGUCUGCAUGCCGCCGGGCGCCAUGCCUGCAGGUCGACUCUAGAAAACAUG”: the binding signal was 2.23 log2 enrichment (interaction score). For “GGCUAGAACUAGUGGAUCCCCCGGCGCCCGGCGGCUCGAGCCCGGGUAAGUGUAAAUAGUCUGCAUGCCGCCGGGCGCCAUGCCUGCAGGUCGACUCUAGAAAACAUG”, the binding signal is 4.56 log2 enrichment (interaction score).

A further test has as its target PUM1 PUF domain R5-DHL (Homo sapiens, UniProt Q14671 828-1176, C1007D;R1008H;Q1011L). The test is described as above. Particulars: tags: N-Gal4 AD-HA kept; label: inside an RPR1-promoter hybrid RNA with tandem MS2 sites; ssRNA. A digest of the protocol: as §1
For “GGCUAGAACUAGUGGAUCCCCCGGCGCCCGGCGGCUCGAGCCCGGGUAAGUGUGAAUAGUCUGCAUGCCGCCGGGCGCCAUGCCUGCAGGUCGACUCUAGAAAACAUG”, the binding signal is 2.54 log2 enrichment (interaction score). “GGCUAGAACUAGUGGAUCCCCCGGCGCCCGGCGGCUCGAGCCCGGGUAAGUGUCAAUAGUCUGCAUGCCGCCGGGCGCCAUGCCUGCAGGUCGACUCUAGAAAACAUG”: the binding signal was 2.14 log2 enrichment (interaction score). Turning to “GGCUAGAACUAGUGGAUCCCCCGGCGCCCGGCGGCUCGAGCCCGGGUAAGUGUAAAUAGUCUGCAUGCCGCCGGGCGCCAUGCCUGCAGGUCGACUCUAGAAAACAUG”, the binding signal was 3.58 log2 enrichment (interaction score).

For another test, the target named is PUM1 PUF domain R5-PRE (Homo sapiens, UniProt Q14671 828-1176, C1007P;Q1011E). The description is as above. Conditions: tags: N-Gal4 AD-HA kept; label: inside an RPR1-promoter hybrid RNA with tandem MS2 sites; ssRNA. A digest of the protocol:
as §1
For “GGCUAGAACUAGUGGAUCCCCCGGCGCCCGGCGGCUCGAGCCCGGGUAAGUGUGAAUAGUCUGCAUGCCGCCGGGCGCCAUGCCUGCAGGUCGACUCUAGAAAACAUG”, the binding signal is 3.8 log2 enrichment (interaction score). For the sequence “GGCUAGAACUAGUGGAUCCCCCGGCGCCCGGCGGCUCGAGCCCGGGUAAGUGUAAAUAGUCUGCAUGCCGCCGGGCGCCAUGCCUGCAGGUCGACUCUAGAAAACAUG”, the binding signal was 3.07 log2 enrichment (interaction score).

In the case of “GGCUAGAACUAGUGGAUCCCCCGGCGCCCGGCGGCUCGAGCCCGGGUAAGUGUUAAUAGUCUGCAUGCCGCCGGGCGCCAUGCCUGCAGGUCGACUCUAGAAAACAUG”, the binding signal was 2.73 log2 enrichment (interaction score).
